PubChem BioAssay
Calls of active or inactive are those of the source. Unless noted, how the calls were made is not given here.

What was measured:
[1] = kinase inhibitors against Plasmodium liver-stage infection, cell-based, known kinase inhibitor set, luminescence, hepatoma host viability (AID 624392); conditions: Plasmodium liver stage in hepatoma cells, luciferase luminescence, concentration not given here; liver cell % of control: measured here: host liver cell viability; parasite % of control: stronger effect = lower value;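 further: infected cells incubated roughly two days before readout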
[2] = modulators of glucocorticoid suppression of NF-kB, cell-based, luciferase, IL-1B stimulus, dexamethasone (AID 624486); conditions: NF-kB luciferase reporter, IL-1B + dexamethasone, luminescence; percent of negative control (+Dex): actives lie on both sides, concentration not given here; z-score: measured here: IL-1B alone, no Dex;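 on percent of negative control (+Dex): 100% = mean signal of vehicle control wells on the plate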
[3] = kinase inhibitors altering Pseudomonas killing of worms, whole organism (AID 651566);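 further: tested at 14 µM; sign flipped so higher z means a lower ratio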; conditions: C. elegans killed by P. aeruginosa, survival ratio
[4] = activators of macrophage pro-inflammatory response, cell-based, murine, luminescence (AID 652131); conditions: murine macrophage pro-inflammatory reporter, stronger effect = higher value
[5] = target: Cellular tumor antigen p53 (Homo sapiens) (UniProt P04637); assay: kinase inhibitors altering GFP-p53 stability in HPV16-positive cells, imaging, known kinase inhibitor set, EGFP/DsRed ratio (AID 1053116); conditions: stronger effect = higher value; EGFP object count: measured here: GFP-p53 positive objects count;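 further: cells exposed to compounds for 24 h at 37 °C before reading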
[6] = IRF3 reporter activation in THP-1 macrophages, cell-based, PMA-stimulated THP-1, luminescence (AID 1053176); conditions: PMA-differentiated THP-1, IRF3 reporter luminescence; stronger effect = higher value
[7] = survival rescue of mitochondrial mutant cells in low glucose, primary screen, MELAS cybrids, Rieske KO mouse fibroblasts, CellTiter-Glo (AID 1508586;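 active means mean z-score across replicates of 1.96 or higher in either the MELAS or the Rieske mutant cell line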;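 further: z relative to plate mean and SD of compound and empty wells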)
[8] = MELAS cybrid survival, CellTiter-Glo 48 h, stronger effect = higher value
[9] = Rieske KO mouse fibroblast survival, CellTiter-Glo 72 h

Sequence of Cellular tumor antigen p53 (Homo sapiens) (P04637 whole entry, looked up): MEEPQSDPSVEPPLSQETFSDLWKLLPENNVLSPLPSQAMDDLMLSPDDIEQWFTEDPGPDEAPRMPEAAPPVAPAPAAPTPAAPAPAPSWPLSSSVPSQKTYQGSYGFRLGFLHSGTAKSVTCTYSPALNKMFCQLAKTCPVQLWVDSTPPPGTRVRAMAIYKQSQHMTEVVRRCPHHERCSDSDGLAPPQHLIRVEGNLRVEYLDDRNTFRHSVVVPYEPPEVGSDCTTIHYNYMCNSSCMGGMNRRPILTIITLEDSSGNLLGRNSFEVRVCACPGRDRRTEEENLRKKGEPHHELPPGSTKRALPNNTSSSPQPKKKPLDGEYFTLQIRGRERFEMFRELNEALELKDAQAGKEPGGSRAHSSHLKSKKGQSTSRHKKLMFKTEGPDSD

SMILES | liver cell % of control [1] | parasite % of control [1] | percent of negative control (+Dex) [2] | z-score [2] | z-score [3] | z-score [4] | EGFP object count [5] | EGFP/DsRed ratio [5] | fraction signal [6] | z-score [7, 8] | z-score [7, 9]
O=C1NC(=O)C(c2cccc(Cl)c2)=C1Nc1ccc(O)c(Cl)c1 | 112% | 102% (inactive) | 93% (inactive) | 0.42 | -0.775 (inactive) | 0.127 (inactive) | 5 | 0.0621 (inactive) | -0.0075 (inactive) | -1.05 (inactive) | -0.373
COc1cc(Nc2nccc(-c3cnn4ncccc34)n2)cc(OC)c1 | 132% | 14.2% (inactive) | 29% (active) | -7.79 | 0.5 (inactive) | -1.96 (inactive) | 2.5 | 0.0482 (inactive) | -0.004 (inactive) | 1.1 (inactive) | 0.69
COc1cc(N2CCN(C(C)C)CC2)ccc1Nc1nc(Nc2cccc3ncccc23)c2cc[nH]c2n1 | 96.4% | 180% (inactive) | 92.5% (inactive) | -0.235 | 0.32 (inactive) | -0.489 (inactive) | 1 | 0.00687 (inactive) | -0.0005 (inactive) | -1.02 (inactive) | -0.0497
Nc1nccc(-c2c(-c3ccc(F)cc3)ncn2CCCN2CCOCC2)n1 | 120% | 130% (inactive) | 116% (inactive) | 2.06 | -0.635 (inactive) | 1.67 (inactive) | 3.5 | 0.019 (inactive) | -0.0025 (inactive) | -0.929 (inactive) | -0.324
COC1CCC2NC3C4NC5CCC(OC)CC5C4C4C(=O)NC(=O)C4C3C2C1 (configuration not stated) | 93.4% | 178% (inactive) | 106% (inactive) | 1.79 | 0.155 (inactive) | -0.67 (inactive) | 3 | 0.0486 (inactive) | -0.005 (inactive) | -0.302 (inactive) | 0.67
O=C1N=c2ccc(N=Cc3c(O)[nH]c4ccccc34)cc2=N1 | 79.5% | 117% (inactive) | 86% (inactive) | -0.205 | -0.24 (inactive) | 1.12 (inactive) | 5.5 | 0.268 (inactive) | -0.0005 (inactive) | 1.49 (inactive) | -0.0625
Cc1ccc2c(-c3ccnc(Nc4cccc(C(F)(F)F)c4)n3)c(-c3ccccc3)nn2n1 | 84.8% | 47.5% (inactive) | 89.5% (inactive) | -3.32 | -0.495 (inactive) | -1.57 (inactive) | 2.5 | 0.0663 (inactive) | -0.0065 (inactive) | 0.907 (inactive) | -0.257
CC(=Nc1ccc(S(N)(=O)=O)cc1)c1c(O)[nH]c2ccccc12 | 121% | 234% (inactive) | 176% (active) | 5.95 | -0.905 (inactive) | 6.44 (active) | 0.5 | 0.00933 (inactive) | 0.0025 (inactive) | -0.469 (inactive) | -0.351
Cc1ccc(-c2cc3c(NC(=O)C4CC4)ncnc3o2)cc1 | 108% | 92.7% (inactive) | 83.5% (inactive) | -0.295 | -0.475 (inactive) | -0.06 (inactive) | 4.5 | 0.0878 (inactive) | -0.004 (inactive) | -0.119 (inactive) | 0.346
COc1ccc(Nc2ncc(-c3ccccc3)o2)cc1OC | 152% | 101% (inactive) | 154% (inactive) | 4.41 | -0.885 (inactive) | 4.21 (inactive) | 3 | 0.0153 (inactive) | -0.0085 (inactive) | 1.52 (inactive) | 0.00272
COc1cc(/C=N/Nc2ncnc3c2cnn3-c2ccccc2)ccc1O | 108% | 61% (inactive) | 92% (inactive) | 0.145 | 0.145 (inactive) | -0.075 (inactive) | 4.5 | 0.778 (inactive) | -0.007 (inactive) | 1.22 (inactive) | 0.165
NCc1ccc(-n2c(-c3nonc3N)nc3cnccc32)cc1 | 104% | 162% (inactive) | 58% (inactive) | -3.59 | -0.655 (inactive) | -1.05 (inactive) | 1 | 0.0079 (inactive) | 0.003 (inactive) | -0.95 (inactive) | -0.216
CS(=O)(=O)Nc1ccc(-c2cc(-c3ccccc3)cc(C(N)=O)c2N)cc1 | 89.1% | 126% (inactive) | 88% (inactive) | -0.23 | 1.28 (inactive) | -1.08 (inactive) | 2 | 0.102 (inactive) | -0.0055 (inactive) | 0.927 (inactive) | 0.162
Cc1ccc2c(-c3ccnc(Nc4ccc5c(c4)OCCO5)n3)c(-c3ccc(C(F)(F)F)cc3)nn2n1 | 142% | 33.6% (inactive) | 86% (inactive) | -0.095 | -1.23 (inactive) | 0.821 (inactive) | 1.5 | 0.0121 (inactive) | 0.002 (inactive) | -0.379 (inactive) | 0.474
CN1CCC(n2cnc(-c3ccc(F)cc3)c2-c2ccnc(NCCO)n2)CC1 | 86.8% | 138% (inactive) | 102% (inactive) | 1.04 | 0.4 (inactive) | 0.387 (inactive) | 3.5 | 0.139 (inactive) | -0.0015 (inactive) | -0.289 (inactive) | -0.297
NC(=O)c1cccc(Nc2nccc(Nc3cccc(F)c3)n2)c1 | 116% | 398% (inactive) | 208% (active) | 8.4 | 1.67 (inactive) | 0.244 (inactive) | 2 | 0.0178 (inactive) | 0.002 (inactive) | -0.778 (inactive) | -0.359
O=c1c(Oc2ccc(F)cc2F)cc2cnc(NC3CCOCC3)nc2n1C1CCS(=O)(=O)CC1 | 120% | 83.4% (inactive) | 97% (inactive) | -0.26 | – | – | 3 | 0.101 (inactive) | -0.0075 (inactive) | – | –
Cn1cc(C2=C(c3cccc(NCC(O)CO)c3)C(=O)NC2=O)c2cc(Cl)ccc21 (configuration not stated) | 134% | 44.5% (inactive) | 140% (active) | -1.56 | – | – | 15 | 0.196 (inactive) | -0.0005 (inactive) | – | –
Cn1c(=O)c(Oc2ccc(F)cc2F)cc2cnc(NC(C)(C)CO)nc21 | 114% | 73.2% (inactive) | 106% (inactive) | 1.07 | – | – | 3 | 0.148 (inactive) | 0.023 (inactive) | – | –
CC(=O)NC(Cc1ccc(OP(=O)(O)O)cc1)C(=O)NC1CCC(=O)N2CCCC(C(=O)NCc3ccc(Cl)cc3)N2C1=O (configuration not stated) | 96.1% | 45.1% (inactive) | 95.5% (inactive) | 0.05 | – | – | 3.5 | 0.276 (inactive) | -0.003 (inactive) | – | –
Cn1cc(C2=C(c3c(S(C)=O)n(C)c4ccccc34)C(=O)NC2=O)c2ccccc21 (configuration not stated) | 123% | 78.6% (inactive) | 97.5% (inactive) | 0.295 | – | – | 5 | 0.591 (inactive) | -0.003 (inactive) | – | –
CC(=O)NC(Cc1ccc(OP(=O)(O)O)cc1)C(=O)NC1CCC(=O)N2CCCC(C(=O)NCc3ccccc3)N2C1=O (configuration not stated) | 105% | 55% (inactive) | 102% (inactive) | 0.685 | – | – | 1.5 | 0.0487 (inactive) | -0.0115 (inactive) | – | –
CNC(C#Cc1c(F)ccc2c1C(=Cc1[nH]ccc1OC)C(=O)N2)CO (configuration not stated) | 129% | 62.7% (inactive) | 144% (active) | 1.07 | – | – | 51.5 | 0.055 (inactive) | 0.001 (inactive) | – | –
Nc1c(C(=O)c2ccc(C#CCN3CCOCC3)cc2)cnn1-c1ccc(F)cc1 | 110% | 75.7% (inactive) | 106% (inactive) | 1.64 | – | – | 4.5 | 0.119 (inactive) | 0.01 (inactive) | – | –
COc1ccc(O)c(C(=O)c2ccc(C(=O)NC3CCCNCC3NC(=O)c3ccncc3)cc2)c1F (configuration not stated) | 115% | 83.5% (inactive) | 68.5% (active) | -3.04 | – | – | 10.5 | 0.105 (inactive) | 0.0035 (inactive) | – | –
Nc1c(C(=O)c2cccc(-c3ccncc3)c2)cnn1-c1ccc(F)cc1F | 92.7% | 53.9% (inactive) | 102% (inactive) | 0.04 | – | – | 5 | 0.0527 (inactive) | -0.009 (inactive) | – | –
COc1ccc(F)cc1C(=O)c1cnc(NC2CCN(S(C)(=O)=O)CC2)nc1N | 97.2% | 587% (inactive) | 96.5% (inactive) | -0.18 | – | – | 4.5 | 0.0651 (inactive) | -0.009 (inactive) | – | –
CN(C)CC#Cc1cccc(C(=O)c2cnn(-c3ccc(F)cc3)c2N)c1 | 101% | 74.8% (inactive) | 109% (inactive) | 1.23 | – | – | 3 | 0.0589 (inactive) | -0.001 (inactive) | – | –
Cn1cc(C2=C(c3cn(CCCO)c4ccccc34)C(=O)NC2=O)c2ccccc21 | 101% | 33.3% (inactive) | 115% (inactive) | -0.1 | – | – | 9.5 | 0.221 (inactive) | 0.0055 (inactive) | – | –
